Rows were chosen to be rich in hits. Some 2.3% of all compounds tested hit in one or more screens of this group.
Mcl1-Bid inh: Mcl-1/Bid interaction inhibition | AID 1021 | inhibition, % at 21.7 µM | hit rate 0.97% among 220,000 | TR-FRET Mcl-1/Bid-Dy647 peptide binding, 1536-well;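 active = compounds that cut the binding signal by more than half at the single screening dose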;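 also: His-tagged Mcl-1 with europium anti-His antibody binding Bid BH3 peptide; 0% = Mcl-1 plus peptide wells and 100% = peptide-only wells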
Target sequence (Q07820 whole entry, looked up): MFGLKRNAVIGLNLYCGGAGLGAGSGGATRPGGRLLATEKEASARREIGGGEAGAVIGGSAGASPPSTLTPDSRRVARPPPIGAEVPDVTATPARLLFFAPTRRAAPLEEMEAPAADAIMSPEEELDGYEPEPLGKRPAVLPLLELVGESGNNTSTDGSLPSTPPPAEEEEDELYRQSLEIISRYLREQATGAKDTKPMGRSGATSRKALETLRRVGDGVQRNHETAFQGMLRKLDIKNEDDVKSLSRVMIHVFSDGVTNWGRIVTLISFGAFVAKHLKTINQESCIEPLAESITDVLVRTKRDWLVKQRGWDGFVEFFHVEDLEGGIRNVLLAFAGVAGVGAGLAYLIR
Bim-Mcl-1: disrupts Bim peptide binding to human Mcl-1. Q07820. Bead-based flow cytometry, Bim peptide-Mcl-1 binding. inhibition, % at 10 µM. hit rate 0.1% among 190,000; in the data active = inhibition above about 40%;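 also: 0% = no compound tracer wells and 100% = peptide blocker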
MCL1 BIM primary: disrupts human MCL1 binding to BIM-BH3 peptide | GST-MCL1 / FITC-Bim-BH3 fluorescence polarization | inhibition, % at 10.9 µM | hit rate 0.68% among 320,000;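 active = inhibition above the mean inhibition of all tested compounds plus 3 SD, set per campaign, cut at about 40% in these data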;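 also: 0% = DMSO wells and 100% = unlabeled Bim-BH3 peptide control; higher means more loss of mP so more displacement of Bim peptide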
GLD-1 TGE inh: GLD-1-TGE RNA interaction inhibition (C. elegans) | Q17339 | purified GLD-1 + fluorescein TGE RNA, fluorescence polarization | inhibition, % at 5.96 µM | AID 2280 | hit rate 0.44% among 320,000;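 active = percent inhibition above a per-plate cutoff, the plate mean of test compounds plus 3 SD, cut at about 30% in these data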;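 also: 0% = DMSO wells with GLD-1 and probe and 100% = wells lacking GLD-1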
Mcl1-Noxa inh: disrupts binding of human Mcl-1 to Noxa peptide | TR-FRET Mcl-1/Noxa peptide binding, 2 h | AID 1022 | Q07820 | hit rate 1.5% among 220,000 | inhibition, % at 21.7 µM;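 active = compounds that cut the protein-peptide binding signal by more than 50% relative to plate controls in a single-dose test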;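 also: His-tagged Mcl-1 with rhodamine Noxa BH3 peptide and terbium anti-His antibody; 0% = Mcl-1 plus Noxa peptide wells and 100% = peptide-only wells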
BCLXL inh: Bcl-xL (human) inhibition. hit rate 0.7% among 320,000. inhibition, % at 10.9 µM. Q07817. GST-Bcl-xL / FITC-Bim BH3 peptide fluorescence polarization;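 active = inhibition above the mean of all tested compounds plus 3 SD, cutoff set per campaign, cut at about 30% in these data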;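 also: 0% = DMSO wells and 100% = unlabeled Bim-BH3 peptide competitor; inhibitors lower millipolarization by displacing the labeled peptide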
Target sequence (Q07817 whole entry, looked up): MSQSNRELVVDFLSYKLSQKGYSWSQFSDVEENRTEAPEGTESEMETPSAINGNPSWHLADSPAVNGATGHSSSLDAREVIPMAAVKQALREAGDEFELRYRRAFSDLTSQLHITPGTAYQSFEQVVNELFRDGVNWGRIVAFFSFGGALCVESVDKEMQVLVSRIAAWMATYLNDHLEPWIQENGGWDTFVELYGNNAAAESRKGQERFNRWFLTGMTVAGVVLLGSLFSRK
BCLXL inh confirm: Bcl-xL (human) inhibition, MCL1 counter-screen confirmation; shares compounds with MCL1 BIM primary; GST-Bcl-xL / FITC-Bim BH3 peptide FP binding; inhibition, % at 10.9 µM; hit rate 54% among 1,700; AID 2166;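 active = inhibition above a cutoff equal to the mean inhibition of all tested compounds plus 3 SD, cut at about 30% in these data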;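 also: 0% = DMSO wells and 100% = unlabeled Bim BH3 control peptide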
MCL1 BIM confirm: MCL1-BIM-BH3 interaction inhibition, confirmation; AID 2168; inhibition, % at 10.9 µM; GST-MCL1 / FITC-Bim-BH3 fluorescence polarization; shares compounds with MCL1 BIM primary; hit rate 61% among 1,700;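 active = inhibition above the average of all tested compounds plus 3 SD, cut at about 40% in these data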;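 also: 0% = DMSO wells and 100% = unlabeled Bim-BH3 control peptide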
Starred values were filed as active, the others as inactive; / = no result given; + = active, no number.

SMILES | Mcl1-Bid inh | Bim-Mcl-1 | MCL1 BIM primary | GLD-1 TGE inh | Mcl1-Noxa inh | BCLXL inh | BCLXL inh confirm | MCL1 BIM confirm
O=C(CSc1nnc(-c2ccco2)c(-c2ccco2)n1)c1ccccc1 | 39.8 | 1.0 | 43.3* | 7.3 | 96.4* | 30.1 | 43.1* | 77.6*
O=C(Cn1cnc2ccccc2c1=O)Nc1ccc(S(=O)(=O)N2CCOCC2)cc1 | -16.6 | -2.0 | 5.3 | 2.8 | 11.2 | 3.4 | / | /
CS(=O)(=O)c1ccc(Cl)c(NC(=O)CSc2n[nH]c(N)n2)c1 | / | / | 0.0 | 5.7 | / | 4.5 | / | /
COc1ccc2[nH]cc(/C=C/C(=O)c3ccccc3)c2c1 | -38.3 | / | -2.3 | 0.2 | 17.4 | 0.1 | / | /
NC(=O)COC(=O)C1c2ccccc2Oc2ccccc21 | / | / | 2.4 | -0.3 | / | 7.0 | / | /
CCSC1=N/C(=C\c2ccc(-c3ccccc3[N+](=O)[O-])o2)C(=O)S1 | -19.2 | -1.0 | 90.0* | 47.6* | 47.5 | 74.2* | 119.8* | 141.2*
CCOC(=O)N1CCN(C(=O)c2ccccc2N(Cc2ccccc2)S(=O)(=O)c2ccccc2)CC1 | / | / | -2.2 | 2.1 | / | 1.8 | / | /
O=C(CCC(=O)N1CCOCC1)NCCc1ccccc1 | / | / | -2.4 | 4.9 | / | 0.2 | / | /
O=C1C(Br)=Cc2cccc3cccc1c23 | -6.6 | / | 134.6* | 83.2* | 4.7 | 116.1* | 96.7* | 133.1*
O=C(NC(=S)N1CCCCCC1)c1ccccc1Cl | -24.1 | 0.0 | 4.0 | -2.3 | 7.4 | 6.2 | / | /
c1ccc(Nc2nc3ccccc3n3nnnc23)cc1 | -5.4 | -2.0 | 60.9* | 5.5 | 0.9 | 36.3* | 33.8* | 32.9
O=C(CN1c2cccc3cccc(c23)S1(=O)=O)NCc1ccc(F)cc1 | / | / | / | 1.5 | / | / | / | /
CC(NS(=O)(=O)CCNC(=O)c1ccccc1)c1ccccc1 (configuration not stated) | / | / | 7.7 | -7.6 | / | -0.9 | / | /
COc1cc(NCCCCCCCN)c2ncccc2c1 | -23.1 | 22.0 | 1.3 | -6.6 | 32.1 | 3.6 | / | /
COc1ccc(S(=O)(=O)N(C)CC(=O)NCc2ccccn2)cc1 | / | / | 5.6 | 7.1 | / | 3.4 | / | /
CC(/C=C1\SC(=S)N(NC(=O)c2ccccc2C)C1=O)=C\c1ccccc1 | -45.8 | -1.0 | -1.7 | -5.5 | 18.1 | -7.8 | / | /
CCNc1c2c3c(cccc3n(C)c1=O)C(=O)c1ccccc1-2 | -12.8 | 9.0 | + | 164.2* | -134.1 | + | + | +
O=C(O)c1ccc(/C=N/NC(=O)c2ccc(CN3c4cccc5cccc(c45)S3(=O)=O)cc2)cc1 | -29.3 | / | 3.9 | -2.0 | 30.4 | 9.4 | / | /
CCN(CC)C(=O)CSc1nnc2nnc3cc(Cl)ccc3n12 | 5.0 | / | 88.0* | 123.3* | 3.6 | 92.8* | 65.0* | 79.3*
O=C1/C(=C\c2cccc([N+](=O)[O-])c2O)SC(=S)N1Cc1ccccc1 | / | / | 25.0 | -5.0 | / | 11.7 | / | /
O=C1Nc2ccccc2SC(c2ccccc2)C1O (configuration not stated) | 62.7* | 1.0 | 62.8* | 3.8 | 104.1* | 21.9 | 23.7 | 91.4*
CC(OC(=O)c1cc(=O)[nH]c2ccccc12)C(=O)c1ccccc1 (configuration not stated) | 10.8 | 1.0 | 143.1* | 1.0 | 10.5 | -1.6 | 3.3 | -3.3
COc1ccc2oc(C(=O)OC(C)C(=O)NCc3ccccc3)c(C)c2c1 (configuration not stated) | / | / | 44.0* | -0.3 | / | -8.3 | 6.0 | 1.8
O=C(NCc1cccs1)C1CC(=O)N(c2ccc(Cl)cc2)C1 (configuration not stated) | -8.8 | 3.0 | -1.4 | 3.5 | -25.8 | 1.8 | / | /
CCc1ccc(CCC(=O)Nc2sc3c(c2C#N)CCCC3)o1 | -57.6 | 5.0 | 8.8 | -1.1 | 9.8 | 2.3 | / | /
SMILES | Mcl1-Bid inh | Bim-Mcl-1 | MCL1 BIM primary | GLD-1 TGE inh | Mcl1-Noxa inh | BCLXL inh | BCLXL inh confirm | MCL1 BIM confirm
O=c1oc2ccccc2c2oc3cc(O)c(O)cc3c12 | -94.8 | / | 70.5* | 1.2 | 98.0* | 29.1 | 34.0* | 74.0*
Cc1nn(-c2ccccc2)c2c1C(c1ccc(O)c(O)c1)N1C(=N2)C(Nc2ccccc2)=Nc2ccccc21 (configuration not stated) | -0.1 | 3.0 | 70.0* | 94.9* | 38.1 | 64.2* | 17.7 | 18.5
COc1cc2c(cc1OC)CN(c1ccc(-c3ccccc3OC)nn1)CC2 | -16.7 | 0.0 | 64.7* | -16.3 | -4.5 | 54.1* | 21.8 | 17.4
Cc1ccc(CC(=O)NCCCc2ccccc2)cc1 | -26.0 | 0.0 | -3.7 | 6.6 | -0.9 | 1.1 | / | /
COC(=O)C1=COC(C)C2CN3CCc4c([nH]c5cc(OC)c(OC)cc45)C3CC12 (configuration not stated) | -112.0 | / | 96.2* | 53.1* | -13.8 | 92.1* | 94.3* | 113.4*
COc1cc(OC)cc(C(=O)NNC(=O)c2cc(S(=O)(=O)N3CCOCC3)ccc2F)c1 | / | / | 2.5 | 2.9 | / | 4.1 | / | /
COc1ccc(NC(=O)C2CCN(C(=O)Nc3ccccc3)CC2)cc1S(=O)(=O)N(C)C | / | / | 3.3 | 5.6 | / | 4.1 | / | /
CCNc1ccccc1CP(=O)(c1ccccc1)c1ccccc1O (configuration not stated) | / | / | + | + | / | + | 30.0 | 17.8
O=C(c1nc2n(n1)C(c1ccc(Cl)cc1)C=C(c1ccccc1)N2)N1CCOCC1 (configuration not stated) | -8.7 | -4.0 | 75.3* | 47.8* | -1.3 | 65.2* | 70.9* | 89.0*
CC(=O)OCC1=C(C(=O)O)N2C(=O)C(NC(=O)c3ccc(COc4cccc(Cl)c4Cl)o3)C2SC1 (configuration not stated) | -5.3 | -1.0 | 50.7* | -0.5 | 48.3 | 29.1 | 18.5 | 65.8*
O=C(C[C@H]1C/C=C\CCC(=O)O[C@@H](c2ccccc2)CNC1=O)NCCO | / | / | / | 1.3 | / | / | / | /
CC1(C)CC(=O)C2=C(C1)OC1=C(C(=O)CC(C)(C)C1)C2c1ccc(O)cc1O | -20.0 | -5.0 | + | 128.3* | 41.1 | 174.5* | 147.8* | 194.1*
CCCCC1=CC2=C(c3ccco3)C(=O)C(C)(OC(=O)c3ccc(OC)cc3)C(=O)C2=CN1C1CCCCC1 (configuration not stated) | -112.2 | / | 51.5* | 39.4* | -7.6 | 45.7* | 40.7* | 59.2*
COc1ccc(-c2cc3c(=O)n(CC(=O)N4CCN(C)CC4)ncn3n2)cc1 | / | / | -4.2 | -1.4 | / | 1.8 | / | /
O=[N+]([O-])c1cc(NS(=O)(=O)c2ccc(Cl)nc2)ccc1Cl | / | / | -1.4 | -2.1 | / | -1.5 | / | /
COc1ccc(CCNC(=O)c2c(O)c3ccccc3[nH]c2=O)cc1 | / | / | 2.9 | 7.0 | / | 1.0 | / | /
O=C1N=c2ccccc2=C1c1sc(=S)n(Cc2ccccc2Cl)c1O | -22.1 | / | 10.9 | -3.9 | 3.2 | 5.3 | / | /
